Results on 100 compounds are retold here after PubChem BioAssay AID431 (Sanford-Burnham Center for Chemical Genomics, 2006).

Screen size: about 63,000 compounds; about 1,100 (1.7%) were called active. What follows is part of a selection rich in actives, with near analogues and random picks from the rest. Measured potencies and affinities stand elsewhere. Values without a mark were called inactive.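 Rule for the calls: active = compounds whose percent cytotoxicity in the single-dose primary screen, scaled between solvent and toxic-drug controls, exceeds 50; inactive = the rest.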

The nature of this assay: viability loss of HPDE-C7K cells – cell-based, fluorescence, HTS, primary screen (AID 431).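 Note: 0% = DMSO solvent wells and 100% = doxorubicin-treated wells.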 As to conditions: HPDE-C7K KRASV12 cells, Alamar Blue viability, 48 h; at 10 µM; active compounds read high.
For the compound `CCCC(=O)NCCCCNC(=O)CCC`, the cytotoxicity is -12.2%.

In the case of `COc1ccc(C(NC(C)=O)c2ccc3cccnc3c2O)c(OC)c1` (stereo not given), the cytotoxicity was -6.2%.

`COc1cccc(C(=O)Nc2ccc(NC(=O)C(C)(C)C)cn2)c1`: the cytotoxicity was 19.5%. For `CC(C)(C)NC(=O)NC(=O)COC(=O)COc1ccc2c(c1)CCC2` the value was -4.8%; for `CC(C)(CSc1nncn1N)NS(=O)(=O)c1ccc(Cl)cc1`, 0%; for `Cc1ccc(NC(=O)c2cnn(-c3ccccc3)c2NC(=O)c2ccco2)cc1C`, -1.9%. As to `Cn1c(=O)c2ccccc2n(Cc2ccccc2F)c1=O`, the cytotoxicity was 2.5%.

With `CCCc1ccc(OCC(=O)O)cc1`, the cytotoxicity is 2.3%. With `Cc1onc(-c2ccccc2)c1C(N)=O`, the cytotoxicity is 50.5% (active).

With `Cc1cc(Nc2ccccc2)nc(-c2ccccc2O)n1`, the cytotoxicity is 1.4%.

In the case of `COc1ccccc1/C=N/n1cnnc1`, the cytotoxicity is -11.3%.

For `O=C(Nc1ccc(Cl)cc1)NC1CCS(=O)(=O)C1` (stereo not given), the cytotoxicity was -15%. For `CCCSc1nnc(NC(=O)c2sc3nc(-c4cccs4)ccc3c2N)s1` the value was 22.7%; for `CC(=O)Nc1ccc(-c2cn3ccsc3n2)cc1`, 6.9%. For `CCN(C(C)=O)c1nnc(CSc2nc3ccccc3s2)s1` the value was 23.5%; for `CCn1cc(C(=O)NCCCN(C)C)c(=O)c2cc(F)c(N3CCN(C)CC3)cc21`, -0.3%.

As for `O=C(CCn1c(=O)[nH]c2ccccc2c1=O)N1CCN(c2cccc(C(F)(F)F)c2)CC1`, the cytotoxicity was -4.3%.

Turning to `Cc1ccc(SC(C)C(=O)NCC(C)C)cc1` (stereo not given), the cytotoxicity is 0%. The value for `CCOc1cc(C(=O)N2CCc3cc(OC)c(OC)cc3C2)ccc1OC(F)F` was 89.4% (active); that for `CCc1ccc2oc(-c3cccc(NC(=O)c4cccnc4)c3)nc2c1` was 10.6%. For `N#CC(C(=O)NCc1ccccc1)c1nc2ccccc2nc1N1CCCC1` (stereo not given) the value was 8.4%; for `Cc1ccc(S(=O)(=O)Cc2ccc(C(=O)N3CCN(c4cc(C)ccc4C)CC3)o2)cc1`, 20.6%; for `COc1ccc2c(c1OC)C(=O)N1c3ccccc3C(=O)N(c3ccc(F)cc3)C21` (stereo not given), 12.3%. For `COc1ccccc1CNc1ncnc2nc[nH]c12` the value was 4.5%. Take `C=CCN(CC=C)S(=O)(=O)c1ccc2nsnc2c1`: the cytotoxicity is -22.3%. The value for `COc1ccc(NC(=O)c2cc3n(n2)C(C(F)(F)F)CC(c2ccc4c(c2)OCO4)N3)cc1OC` (stereo not given) was 69.1% (active); that for `CCC(CC)C(=O)NCCc1cc2c(OC)ccc(OC)c2[nH]c1=O` was 7.1%. The value for `OC(COc1ccc(Cl)c2ccccc12)CN1CCN(c2ccccn2)CC1` (stereo not given) was 18.3%.

In the case of `CCCCNc1ncnc2c1cnn2-c1ccccc1`, the cytotoxicity is 61.8% (active).

As for `CCN(CC)CCNc1nc(-c2ccco2)c2c(c1C#N)CC(C)(C)OC2`, the cytotoxicity is -15.7%. `Cc1cc(C)c(NC(=O)CN2CCN3CCCC3C2)c(C)c1` (stereo not given): the cytotoxicity is 2.9%. As for `COc1ccccc1-c1cc(C(=O)Nc2cc(C)on2)no1`, the cytotoxicity is 6.8%.

Take `CCNC(=O)c1cc2c(=O)n3cccc(C)c3nc2n(CCc2ccccc2)c1=N`: the cytotoxicity is 66.8% (active).

For `O=C(NCC1CCCO1)C1CCN(C(=O)c2ccc(Cl)cc2)CC1` (stereo not given), the cytotoxicity was -4.1%. For `Cc1ccc(S(=O)(=O)n2nc(OC(=O)c3c(-c4ccccc4Cl)noc3C)cc2N)cc1` the value was 73% (active); for `O=C(CSc1nc(Nc2ccccc2)nc(N2CCOCC2)n1)Nc1ccc2c(c1)OCCO2`, 11.5%.

For the compound `O=C(Nc1cccc(-c2nnc(-c3ccccc3)o2)c1)c1ccco1`, the cytotoxicity was 3.5%. For `Cc1cc(C)cc(NC(=O)Cn2ncn3c(cc4ccccc43)c2=O)c1` the value was -13.3%; for `CCOC(=O)c1c(C)c(C(=O)N2CCCCCC2)c(C)n1CC`, -2.8%; for `CCOc1c(OC)cccc1C1CC(=O)Nc2cc3c(cc21)OCCO3` (stereo not given), 8.9%. For `C=CCN1C(c2ccccc2)=CS/C1=C(\C#N)c1nnc2n1CCCCC2` the value was -0.6%; for `CCCC(C(=O)NC1CCCC1)N(C(=O)Cn1nnc(-c2ccc(C)o2)n1)C1CCCC1` (stereo not given), -0.4%; for `CC(c1ccccc1)n1cc(C(=O)NCc2ccccn2)nn1` (stereo not given), -7.5%. For `O=C(Cn1c(=O)n2ncnc2c2c3c(sc21)CCCC3)c1ccccc1` the value was -20.6%; for `CC(NS(=O)(=O)c1ccc(F)cc1)C(c1cccs1)N1CCN(C)CC1` (stereo not given), -12.3%; for `C=CCn1c(SCC(=O)Nc2cc(C)ccc2C)nnc1-c1cnccn1`, -12.5%.

`Cc1c(C(=O)Nc2ccc(C(=O)O)cc2)cnn1C`: the cytotoxicity was 7.2%. The value for `COCCn1c(SCC(=O)N2CCCCC2)nc2ccccc2c1=O` was 4.9%. Regarding `O=C(CN1C(=O)COc2ccccc21)N(Cc1cccnc1)Cc1cccc(F)c1`, the cytotoxicity is -1.8%. For `O=C(Nc1nc(-c2cccs2)c(-c2ccccc2)s1)c1ccco1` the value was 58.9% (active); for `Cc1ccc(S(=O)(=O)N2CCCCC2)cc1C(=O)c1nccn1C`, -13.8%. `CCSc1nnc(NC(=O)c2cc(C)oc2C)s1`: the cytotoxicity is 10.1%. For `CCCSc1nnc(Sc2nnnn2-c2ccccc2)s1` the value was 88.2% (active). For `CC(NC(=O)CSc1ncccn1)c1ccccc1` (stereo not given) the value was 1.8%.

Consider `Cc1cc2c(c(=O)n1CCN(C)C)C(c1ccncc1)C(C#N)=C(N)O2` (stereo not given), for which the cytotoxicity was 20.9%. For `CCOC(=O)CNC(=O)Nc1cc(C(C)(C)C)nn1-c1ccccc1` the value was -5.3%; for `Cn1c(=O)c(=O)n(C)c2cc(S(=O)(=O)N3CCN(c4cccc(C(F)(F)F)c4)CC3)ccc21`, 80.1% (active); for `COCCCN1C(=O)c2[nH]nc(-c3ccccc3O)c2C1c1cccc(Cl)c1` (stereo not given), 18.6%.

As to `CCC(=O)Nc1ccc(OC)cc1OC`, the cytotoxicity was -5.2%.

`CC(=O)Nc1cc(-c2nn3c(C)nnc3s2)ccc1C`: the cytotoxicity was 6.7%. For `Cc1ccc(Cl)cc1N1CCN(C(=O)c2cn(C)c(=O)c3c2c2ccccc2n3C)CC1` the value was 110% (active); for `COC(=O)c1sccc1NC(=O)c1ccncc1`, 5.9%; for `CCOc1ccc(C(C)(N)C(=O)O)cc1` (stereo not given), 5.7%. As for `O=C(Nc1ccc2c(c1)OCO2)c1cc2n(n1)C(C(F)(F)F)CC(c1ccccc1)N2` (stereo not given), the cytotoxicity was 72.7% (active). The value for `CCOC(=O)C1=C(c2ccccc2)NC(SCC(=O)Nc2ccccc2C)=C(C#N)C1c1ccco1` (stereo not given) was 39%; that for `COc1cc(S(=O)(=O)N2CCN3CCCC3C2)ccc1-n1cnnn1` (stereo not given) was 6.5%; that for `Cc1cccc(N2CCN(C(=O)COc3cc(=O)n(C)c4ccccc34)CC2C)c1` (stereo not given) was -5.4%. The value for `O=C(CCSc1nc(-c2ccco2)cc(C(F)(F)F)n1)NCC1CCCO1` (stereo not given) was 3.2%; that for `COc1ccc(O)c(-c2[nH]ncc2C(=O)c2ccccc2C)c1` was 2.7%.

Consider `Cc1cc(Cl)ccc1OCCCC(N)=O`, for which the cytotoxicity is -7%.

For the compound `C=CCn1c(N)c(C(=O)Nc2ccccc2)c2nc3ccccc3nc21`, the cytotoxicity is 60.6% (active). Turning to `CCc1cc(C(=O)Cc2ccc(F)cc2)c(O)cc1O`, the cytotoxicity is 50.9% (active).

Turning to `COc1cc(NCCCC(C)N)c2ncccc2c1` (stereo not given), the cytotoxicity was 4.4%. For `CCC(CC)C(=O)Nc1ccccc1NC(C)=O` the value was -16%. For `O=c1c2ccccc2nnn1CSc1nc2cc(Cl)ccc2c(=O)n1Cc1ccco1` the value was 6.2%; for `CN1CCN(S(=O)(=O)c2ccc(NC(=O)c3ccc(Br)o3)cc2)CC1`, -14.1%; for `O=S(=O)(c1ccc(N2CCOCC2)cc1)N1CCOCC1`, -6.3%. As to `COc1ccc(-c2noc(COc3ccc4ccccc4c3Br)n2)cc1OC`, the cytotoxicity is 58% (active).

For the compound `Cc1cc(=O)[nH]c(-n2nc(C)cc2C)n1`, the cytotoxicity is -16%.

For `CC(=O)c1c(C)nc(-c2ccc3c(c2)OCO3)n1O`, the cytotoxicity is -5.4%. `CCN(Cc1ccccc1)S(=O)(=O)c1ccc(C(=O)Nc2nnc(C3CC3)o2)cc1`: the cytotoxicity was 6.4%. The value for `Cc1cccc(NC(=O)CSc2n[nH]c(-c3ccncc3)n2)c1` was -6.1%; that for `O=C(CSCc1ccccc1)Nc1nccs1` was -4.5%. The value for `COC(=O)c1ccccc1NC(=O)c1ccc(-c2ccccc2F)o1` was 90.9% (active). As for `CCOC(=O)C1=C(N)n2c(s/c(=C\c3cccnc3)c2=O)=C(C(=O)OC)C1c1cccnc1` (stereo not given), the cytotoxicity was -15.5%. For `CC1(C)COCN1S(=O)(=O)c1ccc(C(=O)Nc2nnc(-c3ccc(Cl)s3)o2)cc1` the value was 93.6% (active); for `CCC(C)(C)NC(=O)C(c1cccn1C)N(Cc1ccccc1)C(=O)Cn1nnc2ccccc21` (stereo not given), -4.3%. Take `O=C(O)CC(CNS(=O)(=O)c1ccccc1)c1ccccc1` (stereo not given): the cytotoxicity was 0%. Regarding `C=CCN1C(=O)C2C(C(=O)NC)C3C=CC2(O3)C1C(=O)NCc1ccc(OC)cc1` (stereo not given), the cytotoxicity was 4.1%.

Take `COc1ccc(/C(O)=C2\C(=O)C(=O)N(c3cc(C)on3)C2c2ccccc2OC)cc1` (stereo not given): the cytotoxicity is 9.4%. The value for `COC(=O)c1nnn(-c2nc(N3CCCCC3)nc(N3CCCCC3)n2)c1C` was -3.1%; that for `CCOc1ccc(-c2nnn(CC(=O)Nc3cc(OC)cc(OC)c3)n2)cc1OCC` was -1.3%; that for `COc1cccc(N(CC(=O)Nc2ccccc2C)S(C)(=O)=O)c1` was 14.1%. The value for `COc1ccc(OC)c(S(=O)(=O)NCc2cccnc2)c1` was -4.2%; that for `O=C(NCc1cccc(F)c1)c1noc2c1CCCC2` was -1.2%.

For `CCOc1ccc(-c2n[nH]c(C)c2Oc2ccc(OC)cc2)c(O)c1`, the cytotoxicity is 16%. In the case of `CCc1nnc(NC(=O)c2ccc(S(=O)(=O)N3CCCCC3C)cc2)s1` (stereo not given), the cytotoxicity is -7.7%. For `Cc1ccc(-c2nnn(CC(=O)N(c3ccccc3)C(C(=O)NC3CCCC3)c3ccco3)n2)o1` (stereo not given) the value was -7.9%.

Consider `COc1ccc(OC)c(Nc2nc(-c3cccs3)cs2)c1`, for which the cytotoxicity was 54.9% (active). The value for `N=c1n(CCN2CCCCC2)c2ccccc2n1CC(O)COc1ccccc1` (stereo not given) was 16%.
